For 36 compounds, z-score results are on record in PubChem BioAssay.

Active and inactive are the calls of the source.

In this assay the target is NADPH oxidase 4 (Homo sapiens) (UniProt Q9NPH5). As to the kind of experiment: compounds shifting NOX4 Amplex Red fluorescence – cell-based, HEK293-NOX4, tetracycline-induced, NOX inhibitor project, primary screen (AID 1160). Conditions: HEK293-NOX4, Amplex Red H2O2 fluorescence, 45 min; higher = more signal, called active from +8 up or from −8 down.
NADPH oxidase 4 (Homo sapiens), sequence (Q9NPH5 whole entry, looked up): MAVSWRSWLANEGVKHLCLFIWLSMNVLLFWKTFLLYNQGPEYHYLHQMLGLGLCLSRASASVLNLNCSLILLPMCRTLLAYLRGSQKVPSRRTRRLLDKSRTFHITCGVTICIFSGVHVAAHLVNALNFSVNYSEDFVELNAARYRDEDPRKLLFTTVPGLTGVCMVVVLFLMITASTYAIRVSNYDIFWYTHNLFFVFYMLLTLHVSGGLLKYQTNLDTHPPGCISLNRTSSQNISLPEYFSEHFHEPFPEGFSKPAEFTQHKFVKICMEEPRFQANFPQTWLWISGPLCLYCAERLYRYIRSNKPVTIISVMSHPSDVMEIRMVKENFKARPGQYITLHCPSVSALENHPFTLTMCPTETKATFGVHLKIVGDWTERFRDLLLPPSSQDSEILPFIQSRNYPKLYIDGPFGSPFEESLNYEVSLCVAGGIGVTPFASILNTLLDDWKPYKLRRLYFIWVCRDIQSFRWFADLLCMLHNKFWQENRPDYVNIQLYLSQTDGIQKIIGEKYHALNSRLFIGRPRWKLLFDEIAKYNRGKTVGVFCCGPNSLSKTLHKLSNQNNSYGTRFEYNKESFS
`COc1ccc([Si](C)(C)[C@@H]2[C@@H](CCO)O[C@]3(C(=O)N(Cc4ccc(NC(C)=O)cc4)c4ccccc43)[C@H]2C)cc1`: the z-score is -0.0308 (inactive). Regarding `CCCCC(=C=CC[C@H](O)c1ccccc1OCCO)C[C@H](O)COCc1ccccc1`, the z-score was -1.37 (inactive).

Consider `COC(=O)[C@H]1COC(c2ccc(OCCCO)cc2)=N1`, for which the z-score was 0.172 (inactive).

With `CC(C)C[C@@H]1NC(=O)[C@H]2C[C@@H](C(=O)NCCCCCCN(C)C)[C@@H](c3cccc(OCCO)c3)N2C1=O`, the z-score is 1.07 (inactive). The result for `O=C1O[C@@H](c2ccccc2)[C@@H](c2ccccc2)N2[C@@H](c3ccccc3OCCO)[C@]3(C(=O)Nc4ccc(C#CCCO)cc43)[C@@H](C(=O)O)[C@H]12` reads -0.438 (inactive); that for `CC(C)NC(=O)[C@@]1(C)c2ccccc2C(=O)N(Cc2cc(F)cc(C(F)(F)F)c2)[C@H]1c1ccc(CO)cc1`, 0.696 (inactive); that for `O=C1O[C@@H](c2ccccc2)[C@@H](c2ccccc2)N2[C@@H](c3ccc(OCCO)cc3)[C@]3(C(=O)Nc4ccccc43)[C@@H](C(=O)N3CCN(c4ncccn4)CC3)[C@H]12`, 0.368 (inactive). Regarding `CCc1cc2c(nc1CC)CCN(CCC(C)=NOC[C@@H](O)[C@H]1O[C@@H]3OC(C)(C)O[C@@H]3[C@H]1O)C2`, the z-score was 0.494 (inactive). Turning to `C=CC[C@@H]1C=C[C@H](ON=C(C)CCN2CCc3nc(CC)c(CC)cc3C2)[C@@H](CO)O1`, the z-score is 0.492 (inactive). Take `CN(C)CCCNC(=O)[C@@H]1c2ccccc2C(=O)N(Cc2cc(F)cc(C(F)(F)F)c2)[C@H]1c1ccc(CO)cc1`: the z-score is -0.0177 (inactive). For `O=C1[C@H]2[C@H]3[C@H](O)[C@H](O)CC(=NOC[C@@H](O)COCc4ccco4)[C@H]3CC[C@H]2C(=O)N1c1cccc(Oc2ccccc2)c1`, the z-score is 1.31 (inactive). For the compound `CS(=O)(=O)CCOC(=O)C1=CC(CCCO)=CC(c2cccs2)N(Cc2cccc(OC(F)(F)F)c2)C=C1C(=O)OCCS(C)(=O)=O` (stereo unspecified), the z-score is -1.15 (inactive).

Consider `CC(CCC(=O)OC[C@H]1O[C@H](C#Cc2ccccc2)C=C[C@@H]1Oc1ccc(C)cc1)=NO[C@@H](C)c1cn([C@H](CO)Cc2ccccc2)nn1`, for which the z-score is -0.298 (inactive). In the case of `COc1ccc(O[C@H]2C=C[C@@H](c3ccccc3)O[C@@H]2COC(=O)CCC(C)=NO[C@@H](C)c2cc(-c3c(C)cc(C)cc3C)no2)cc1`, the z-score was -0.00862 (inactive). For `CC(C)[C@@H](OCc1ccccc1)[C@H](C)C=NO[C@H](C)c1cn([C@H](CO)Cc2ccccc2)nn1`, the z-score is -0.147 (inactive). The result for `COc1cccc([C@H]2Oc3ccc(OC)cc3C(=NOC(C)CN3CCCc4nc(C)c(C)cc43)[C@@H]2O)c1` (stereo partly specified) reads -0.807 (inactive); that for `O=C1C[C@@H](O)[C@@H](O)[C@@H]2[C@@H]3C(=O)N(C4CCCCC4)C(=O)[C@@H]3CC[C@H]12`, 0.386 (inactive). The result for `COc1ccc([Si](C)(C)[C@H]2[C@H](CC(=O)N3CCC[C@H]3CO)O[C@@]3(C(=O)N(Cc4cccc(N5C(=O)COc6ccccc65)c4)c4ccccc43)[C@@H]2C)cc1` reads 1.21 (inactive). On to `CC(C)NC(=O)[C@@]1(c2ccc([N+](=O)[O-])cc2)CC(=O)N(CC23CC4CC(CC(C4)C2)C3)[C@@H]1c1ccc(CO)cc1I`, for which the z-score is 0.215 (inactive). Turning to `C=CCOC(=O)[C@H]1[C@@H]2C(=O)O[C@@H](c3ccccc3)[C@@H](c3ccccc3)N2[C@@H](c2ccc(OCCOC(=O)[C@H]3C[C@H]4C(=O)N5CCC[C@H]5C(=O)N4[C@H]3c3cccc(OCCO)c3)cc2)[C@]12C(=O)Nc1ccc(I)cc12`, the z-score was 0.165 (inactive). Then `CC(C)CN1CCc2nc(-c3ccccc3)c3c(c2CC1)CO[C@@H](C)C3`, with -0.0482 (inactive); and `CC(C)OC(=O)C=C1C[C@@H](c2ccc(C#N)cc2)O[C@@H](c2ccc(C#N)cc2)O1`, with -1.02 (inactive); and `C=CC[C@@H]1C=C[C@H](ON=C[C@@H](OC)[C@H](C)C=CCC(=O)OC)[C@@H](CO)O1`, with -0.102 (inactive). The result for `CN1C(=O)C2C(C1=O)C1C=C(CCCO)C2C(c2ccc(CN3CCCC3)cc2)N1C` (stereo unspecified) reads -1.25 (inactive); that for `COCC(=C=CC[C@@H](O)c1ccccc1OCCO)CCO`, 0.992 (inactive).

Consider `COCCOC(=O)N1C(=O)[C@@]2(c3cc(C#CCNC(N)=O)ccc31)[C@H](c1ccc(O)cc1)N1[C@H](c3ccccc3)[C@H](c3ccccc3)OC(=O)[C@H]1[C@@H]2C(=O)N1CCCCCCC1`, for which the z-score is -1.04 (inactive). The result for `C=C(/C(=C/C[C@H](OC(=O)c1ccncc1)c1ccc(OCCO)cc1)c1cnc2ccccc2c1)C(C)C` reads -0.346 (inactive); that for `Cc1cc2c(c(=O)o1)[C@H](O)[C@H]1O[C@H]1C2=O`, -1.04 (inactive). Turning to `COC(=O)[C@@H]1CC[C@H](C)[C@@H](c2ccc(C)cc2)N1C(=O)c1ccc(C=NOC[C@@H](O)COCc2ccco2)cc1`, the z-score was -0.0106 (inactive). Take `CO[C@@H]1COC(=O)[C@H](C)NC(=O)[C@@H](C)COC(=O)CCC[C@H]1C`: the z-score was 0.0705 (inactive). `CC(C)c1ccc(NN2C(C(O)c3ccc4c(c3)OCO4)C=CC3C(=O)N(c4ccccc4)C(=O)C32)cc1` (stereo unspecified): the z-score is -0.912 (inactive). For the compound `CCOC(=O)[C@H](Cc1ccccc1)NC(=O)CCC1CC(OC(=O)NCc2ccc3c(c2)OCO3)CC2(CCCC(COC(=O)NCc3ccccc3)O2)O1` (stereo partly specified), the z-score is 0.852 (inactive). Consider `CC(C)(C)OC(=O)CC[C@]1(C(=O)NCc2ccccc2)N=C(c2ccc(OCCCO)cc2)O[C@H]1c1ccccc1`, for which the z-score was -0.583 (inactive).

In the case of `Cc1ccc(C2CC=C(C(=O)O)CN2S(=O)(=O)c2ccc(C)cc2)cc1` (stereo unspecified), the z-score is -1.44 (inactive). Regarding `CC[C@@H](c1ccccc1)n1c(=O)n2n(c1=O)[C@H]1[C@H](O)[C@@H]3O[C@@H]3C(=NOCC=C(C)CCC=C(C)C)[C@H]1CC2`, the z-score was -1.85 (inactive). Then `CC(CCC(=O)OC[C@H]1O[C@H](C#Cc2ccccc2)C=C[C@@H]1Oc1ccc(C)cc1)=NOC[C@@H](O)COCc1ccco1`, with 0.811 (inactive).
